Screening data deposited in PubChem BioAssay by National Center for Advancing Translational Sciences (NCATS).
Rows were chosen to be rich in hits. Some 6.9% of all compounds tested hit in one or more screens of this group.
SW480 rereplic: inducers of DNA re-replication in SW480 colon cancer cells. Potency, µM (highest dose often 46.1 µM), most hits filed as activators. SW480 DNA re-replication, Hoechst DNA content imaging, 48 h. 340,000 compounds, 1.8% hits; note: nearly all actives have a fitted effect of over 55% in size
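Hoechst fluorescence of nuclei (405 nm excitation, 500-530 nm emission) measured by plate-scanning imager after 48 hr compound exposure at 37 C; re-replication scored as increased number of nuclei with elevated intensity.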
KB-V1 MDR tox: kills drug-selected multidrug resistant KB-V1 cells. KB-V1 MDR cells viability, CellTiter-Glo, 72 h. AID 1347076. Potency, µM (top dose mostly 46.1 µM), most hits filed as cytotoxic. 400,000 compounds, 3.4% hits; note: nearly all actives have a fitted effect of over 60% in size
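Cytotoxicity via CellTiter-Glo luminescence after 72 h compound exposure at 37 degrees C. Cells: drug-selected KB-V1 line, DMEM phenol-red free plus 10% FBS. Compounds tested at multiple concentrations; normalized data fitted to concentration-effect curves.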
MCF10A rereplic: induces DNA re-replication in MCF 10a normal breast cells. MCF 10A DNA re-replication, Hoechst nuclear intensity, 48 h. Potency, µM (doses to about 46.1 µM), actives largely listed as activators. 350,000 compounds, 2.9% hits. AID 624296; note: nearly all actives have a fitted effect of over 50% in size
KB-3-1 tox: kills parental KB-3-1 adenocarcinoma cells; KB-3-1 viability, CellTiter-Glo ATP luminescence, 72 h; Potency, µM (series often up to 46.1 µM), actives largely listed as cytotoxic; 400,000 compounds, 1.4% hits; AID 1347075; note: nearly all actives have a fitted effect of over 60% in size
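Parental KB-3-1 viability, qHTS format: 72 h compound exposure, 37 °C; CellTiter-Glo; media-only wells and DMSO plates as controls; concentration-effect fits on corrected data.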
S-ASM inh: human S-ASM enzyme inhibition; P17405; placental ASM, HMU-PC fluorogenic substrate, 60 min; Potency, µM (doses to about 57.5 µM), actives largely listed as inhibitors; 340,000 compounds, 0.006% hits
Target sequence (P17405 47-631 limits assumed): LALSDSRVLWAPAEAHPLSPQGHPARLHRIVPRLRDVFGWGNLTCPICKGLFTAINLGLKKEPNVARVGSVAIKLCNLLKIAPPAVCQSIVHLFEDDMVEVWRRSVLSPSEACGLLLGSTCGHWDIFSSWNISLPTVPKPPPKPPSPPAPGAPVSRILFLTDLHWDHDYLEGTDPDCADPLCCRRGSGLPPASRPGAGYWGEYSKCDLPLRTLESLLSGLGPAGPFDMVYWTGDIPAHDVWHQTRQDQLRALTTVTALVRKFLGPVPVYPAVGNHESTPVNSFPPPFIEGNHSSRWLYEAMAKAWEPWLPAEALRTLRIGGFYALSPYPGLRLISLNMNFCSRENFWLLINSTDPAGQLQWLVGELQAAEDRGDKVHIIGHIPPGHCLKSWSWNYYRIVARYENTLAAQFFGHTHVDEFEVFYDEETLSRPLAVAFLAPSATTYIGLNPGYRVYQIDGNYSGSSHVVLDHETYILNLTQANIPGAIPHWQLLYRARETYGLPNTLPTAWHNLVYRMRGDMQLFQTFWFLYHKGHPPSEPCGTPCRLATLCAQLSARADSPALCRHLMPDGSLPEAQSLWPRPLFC
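Human placenta-derived ASM enzyme was preincubated with compound for 10 minutes at room temperature, then given fluorogenic substrate HMU-PC0 (9 uM final) for 60 minutes at 37 °C; a pH 10 stop preceded fluorescence reading at Ex 386/Em 447 nm.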
Giardia killer: Giardia lamblia killing; Giardia lamblia trophozoite viability; AID 540267; activity change, % at 7.66 µM, hits read low; 340,000 compounds, 0.15% hits; in the data active = activity change below about -80%; inconclusive = between about -30% and that limit;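 note: parasites exposed to compound for two days anaerobically before the ATP read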
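Anaerobic 48 hrs incubation at 37 deg C of 100 trophozoites/well with test compounds; ATPLite 1-Step luminescence, 15-30 min RT, reports cellular ATP as viability.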
Hits are given with their value; – = inactive; ? = inconclusive; · = no result shown; ! = repeats disagree; [ ] = dose if it differs, or a comment. Unless noted, calls come from the whole dose curve; as a rule, active = well fitted curve in the direction sought with a large enough effect; inconclusive = small, poorly fitted or top-dose-only effect, or another doubt; inactive = no such curve, though single readings can be large; an effect the other way counts as inactive or inconclusive.

SMILES	SW480 rereplic	KB-V1 MDR tox	MCF10A rereplic	KB-3-1 tox	S-ASM inh	Giardia killer
COc1ccccc1NC(=O)c1cnc(Nc2ccccc2OC)c2ccccc12	2.8µM	9.2µM	?	18µM	–	–
C(=C\c1ccccc1)/CN1CCN(c2ncnc3c2oc2ccccc23)CC1	–	3.7µM	–	?	–	–
O=C(CCc1ccccc1)NC(c1cccs1)c1cc(Cl)c2cccnc2c1O (configuration not stated)	?	2.1µM	?	?	–	–
CN1CCN(C(=O)CCN2C(=O)/C(=C/c3ccccc3Cl)SC2=S)CC1	?	?	5.8µM	?	–	–
Cc1cccc(N=C2NC(=O)/C(=C/c3cccs3)S2)c1	–	–	?	–	–	–
CC(C)c1nnc(NC(=O)c2nc(S(=O)(=O)Cc3ccc(F)cc3)ncc2Cl)s1	1.3µM	–	0.73µM	?	–	–
CC(C)CC(CSc1ccc(Br)cc1)N1CCN(C)CCC1=O (configuration not stated)	·	·	·	·	·	–
COc1cc2c(cc1OC)C(COc1cc(C)cc(C)c1)N(C(=O)c1ccc(S(=O)(=O)N3CCCC3)cc1)CC2 (configuration not stated)	·	–	·	–	·	·
Cn1c(=O)[nH]c(=O)c2c1nc(Br)n2C/C=N/Nc1ccccc1	–	–	?	16µM	–	–
CC(=O)Nc1cccc(NC(=O)CSc2ccc(-c3ccccn3)nn2)c1	?	?	?	–	–	–
COc1ccccc1NC(=O)Cn1c(SCC(=O)N(C)c2ccccc2)nc2ccccc21	·	–	·	–	·	·
CC(C)(C)C1CCC(OCC(O)CN2CCN(c3ccccn3)CC2)CC1 (configuration not stated)	–	16µM	?	?	–	–
COC(=O)c1sccc1-c1ccc(C(=O)Nc2cccc(Cl)c2)o1	–	16.4µM	?	–	–	–
COc1cc(OC)c(/C=C/c2c3ccccc3cc[n+]2C)c(OC)c1	·	–	·	?	·	·
CCOc1ccc(CC(=O)N2CCc3cc(OC)c(OC)cc3C2COc2ccc3c(C)cc(=O)oc3c2)cc1 (configuration not stated)	·	–	·	–	·	·
CCOC(=O)c1ccc(NC(=O)Nc2nncs2)cc1	·	0.326µM	·	?	·	·
O=C(Nc1cccc(Cl)c1Cl)C1CC(=O)N(c2ccc(Br)cc2)C1 (configuration not stated)	–	–	5.8µM	–	–	–
COc1cccc(-c2ccc(C#N)c(OC(=O)c3c(Cl)cccc3Cl)n2)c1	–	16µM	–	–	–	–
COc1ccccc1CNC(=O)c1ccc(CSc2nc3ccncc3n2Cc2ccccc2C)cc1	·	–	·	–	·	·
Cc1ccc(NC(=O)/C=C/c2cccs2)c([N+](=O)[O-])c1	20.6µM	5.8µM	?	?	–	–
COC(=O)c1ccc(-c2ccco2)n1Cc1nc(-c2ccc(OC)c(OC)c2)oc1C	–	–	18µM	?	–	–
Cc1cccc(Nc2nc(N3CCCC3)nc(N3CCCC3)n2)c1	?	9.2µM	20.6µM	–	–	–
Cc1nc(NC(=O)/C=C/c2ccccc2)sc1C(=O)Nc1ccc(Cl)cc1	?	–	16.4µM	–	–	–
CCSC(=S)c1c(C)[nH]n(-c2ccccc2)c1=O	–	–	–	?	–	–
CN(C)S(=O)(=O)c1ccc(N2CCCC2)c(C(=O)Nc2ccc(F)cc2F)c1	–	–	–	–	–	–
SMILES	SW480 rereplic	KB-V1 MDR tox	MCF10A rereplic	KB-3-1 tox	S-ASM inh	Giardia killer
CC(C)COc1ccc(C(=O)Nc2sc3c(c2C(=O)O)CC(C)(C)OC3)cc1	–	–	?	8.2µM	–	–
CCN(CC)CCCNc1nc(-c2ccccc2)nc2ccccc12	–	–	–	–	–	–
Cc1cc(Oc2nc3ccccn3c(=O)c2/C=C(\C#N)C(=O)NC2CCS(=O)(=O)C2)ccc1Cl (configuration not stated)	?	–	–	–	–	–
CC1(C)N=C(N)N=C(N)N1c1cccc(C#N)c1	?	–	–	16µM	–	–
CC(=O)Nc1nc2ccccc2n1CCOc1ccccc1	–	–	?	?	–	–
CC(=O)Nc1ccc(NC(=O)c2ccc(-c3c(C)noc3C)c3ccoc23)cc1	·	–	·	–	·	·
O=C(Nc1ccc(F)cc1F)c1ccc(-n2cnnc2)cc1	·	–	·	–	·	·
C=CCNC(=S)Nc1sc2c(c1C(=O)OCC)CC(C(C)C)OC2 (configuration not stated)	?	?	11.6µM	–	–	–
CCOC(=O)c1c(C)oc2c1c(C(c1ccccc1)N1CCOCC1)c(O)c1ccccc12 (configuration not stated)	?	18.4µM	4.11µM	–	–	–
CCCCc1cc(=O)oc2cc(OCC(=O)N3C[C@H]4C[C@@H](C3)c3cccc(=O)n3C4)ccc12	–	–	–	–	–	–
Cc1ccc(C(=O)Nc2cccc([N+](=O)[O-])c2)cc1S(=O)(=O)Nc1ccc(C(=O)O)cc1	–	–	?	–	–	–
Cc1cc(C)c2c(CC(=O)Nc3ccc(F)cc3)coc2c1	·	–	·	–	·	·
Cc1nc2oc(C(=O)c3ccc(Br)cc3)c(N)c2c2c1COC(C)(C)C2	?	–	?	–	–	–
COc1ccc(NC(=O)Nc2ccccc2C(N)=O)cc1OC	–	–	–	–	–	–
CC(C)NC(=S)NN=C1CCC(c2ccccc2)CC1 (configuration not stated)	20.6µM	–	–	–	–	–
CCOC(=O)N1CCN(C(=O)C(CC)c2ccccc2)CC1 (configuration not stated)	–	12µM	–	–	–	–
Clc1ccccc1Cn1nnc2c(N3CCOCC3)nc(C3CC3)nc21	–	3.7µM	–	–	–	–
COc1ccccc1C(=O)NC(=O)Nc1cccc(Cl)c1	–	–	–	–	–	–
Cn1c(=O)c2c(nc(Cl)n2Cc2ccc(Cl)c(Cl)c2)n(C)c1=O	–	16µM	–	?	–	–
COc1cc(C(=O)Nc2ccc3oc(-c4ccc(C)c(Br)c4)nc3c2)cc(OC)c1OC	·	–	·	–	·	·
COc1ccc(-c2cc(C3CCN(c4ccc(C(C)=O)cc4[N+](=O)[O-])CC3)[nH]n2)cc1	–	15µM	–	?	?	–
COc1ccc(-c2noc(-c3cccs3)n2)cc1OC	–	?	–	?	–	–
COc1ccc(NC(=S)N(C)CC2COc3ccccc3O2)cc1 (configuration not stated)	–	?	0.65µM	–	–	–
COc1cc(CCC(=O)Nc2cccc(S(=O)(=O)N(C)C)c2)cc(OC)c1OC	?	21µM	–	–	–	–
CCn1cc(CN(C)C(=O)/C=C/c2ccc([N+](=O)[O-])cc2)c(C)n1	–	18µM	–	–	–	–
Clc1ccc(CN2C3=NCCCN3c3ccccc32)cc1Cl	–	?	16µM	?	–	–
O=C(CCSc1nc(-c2ccco2)cc(C(F)(F)F)n1)NCCc1ccccc1	–[9.22 µM]	?	?	–	–	–
C=C1[C@@H](O)[C@H](Cc2ccccc2)N(Cc2ccccc2Br)S1(=O)=O	–[9.22 µM]	?	21µM	?	–	–
COc1cc(OC)c(CN2CCC(Cc3ccccc3)CC2)cc1Br	–	–	12µM	?	–	–
